SMILES strings stand for the structures. Calls of active or inactive are those of the source. Cut-off read from the data, not from the text of the source: active = log2 fold change growth below about -1.8; inactive = the rest.

The nature of this assay: C. elegans growth inhibition, whole organism, log2 fold change (AID 1259336).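 Note: growth scored by imaging after five days at 20 °C.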 The following applies: anthelmintic screen, active compounds read low.
On to `NCCC(O)C(=O)N[C@@H]1C[C@H](N)[C@@H](OC2O[C@H](CN)[C@@H](O)[C@H](O)[C@H]2O)[C@H](O)C1OC1O[C@H](CO)[C@@H](O)[C@H](N)[C@H]1O` (stereo partly drawn), for which the log2 fold change growth is 0.334 (inactive).
Then `O=C(Nc1nc(-c2ccccn2)cs1)C1CC1c1ccccc1F` (stereo not drawn), with -2.09 (active); and `Cc1cccc(Cn2ccc(NC(=O)c3ccc4c(c3)OCO4)n2)c1`, with -0.327 (inactive); and `CNC(=O)CNc1nc(-c2ccccn2)nc2scc(-c3ccccc3)c12`, with 0.152 (inactive).
To `O=[N+]([O-])c1cn2c(n1)OC[C@@H](OCc1ccc(OC(F)(F)F)cc1)C2` belongs -0.142 (inactive); to `C[C@H]1CS(=O)(=O)CCN1/N=C/c1ccc([N+](=O)[O-])o1`, 0.236 (inactive).
Then `Cc1nc(-c2cccc(NCc3ccccc3)c2)[nH]c1C`, with 0.123 (inactive); and `Cc1cccc(NC(=O)c2cc(S(=O)(=O)N(C)c3ccc(F)cc3)ccc2Cl)n1`, with -0.21 (inactive).
As for `NC(N)=Nc1ccc(-c2ccc(-c3ccc(N=C(N)N)c(Cl)c3)o2)cc1Cl`, the log2 fold change growth is -0.555 (inactive).
To `O=C(Nc1n[nH]c(=S)s1)c1cc(Br)ccc1Cl` belongs 0.172 (inactive).
Then `CC1=Nc2ccc(Cl)cc2[C@H](c2ccccc2)N1CCNC(=O)CN(C)C`, with 0.44 (inactive).
Then `O=C(NCCc1c[nH]c2ccccc12)c1cc2ccccc2oc1=O`, with 0.481 (inactive); and `CC(=O)NC[C@H]1CN(c2ccc(-c3ccc(CO)cc3)c(F)c2)C(=O)O1`, with 0.592 (inactive); and `CCCCc1ccc(C(=O)Nc2nccc3ccccc23)nc1`, with 0.243 (inactive).
Turning to `c1ccc(Oc2ccc(-c3cc(N4CCNCC4)n[nH]3)cc2)cc1`, the log2 fold change growth is 0.489 (inactive).
Then `CCCCCCCCCCCCCCCCOP(=O)([O-])OCC[N+](C)(C)C`, with 0.528 (inactive).
To `CC(=O)Oc1ccccc1C(=O)Nc1ncc([N+](=O)[O-])s1` belongs 0.253 (inactive).
Take `O=C(NCc1ccco1)N1CCN(Cc2ccc(Cl)s2)CC1`: the log2 fold change growth is 0.334 (inactive).
Then `COc1cncc(-c2cncc(N3CCN(c4ccncc4)CC3)n2)c1`, with -0.191 (inactive); and `Clc1cccc([C@H](c2ccc(CN3CCNCC3)cc2)n2ccnc2)c1`, with -0.356 (inactive); and `COc1ccc(Cn2cnc3c(-c4ccco4)nc(Cl)nc32)cc1`, with -0.325 (inactive).
With `Clc1cccc(CO[C@H]2CCc3ccccc3[C@@H]2n2ccnn2)c1`, the log2 fold change growth is 0.571 (inactive).
Then `CN1CCN(S(=O)(=O)c2ccc(-c3ccc4c(Nc5ccc6n[nH]nc6c5)ccnc4c3)cc2)CC1`, with -0.667 (inactive); and `COc1cc(C2=NCCN2)ccc1-n1cc(-c2cccc(C3=NCCN3)c2)nn1`, with -0.901 (inactive).
To `Cc1cc(NCC(C)C)c2[nH]nc(-c3ccccc3)c2n1` belongs 0.0984 (inactive); to `OC[C@H]1O[C@@H](n2c3ccc(Cl)cc3c3c(-c4cc5ccccc5o4)ncnc32)C(O)[C@H]1O` (stereo partly drawn), -0.877 (inactive).
Then `FC(F)(F)c1ccc(N(c2cccnc2)C2CCN(c3ccc(C(F)(F)F)cn3)CC2)cc1`, with -0.44 (inactive); and `Cc1nc(-c2ccccn2)nc(N(C)CCc2ccccc2)c1Cl`, with -0.0752 (inactive); and `Clc1ccc(CN2CCN(C3=NCCN3)CC2)cc1Cl`, with 0.0846 (inactive).
On to `Cc1ccc(S(=O)(=O)N2CCN(C(=O)c3cc(-c4ccccc4)n[nH]3)CC2)cc1`, for which the log2 fold change growth is -0.371 (inactive).
Then `CNC(=O)[C@@H]1Cc2ccccc2N1C(=O)Cc1ccc(F)cc1`, with 0.145 (inactive); and `O=C(C1CCN(c2cc(-n3cccc3)ncn2)CC1)N1CCc2ccccc2C1`, with -0.11 (inactive).
Then `Brc1c(-c2ccc3c(c2)OCO3)nc2ncccn12`, with 0.0304 (inactive); and `NCCN(C(=O)c1ccc(Cl)cc1Cl)c1ccc(OCc2ccc(Cl)cc2)cc1`, with -0.0401 (inactive); and `COc1ccc(C2=NN(C3CCCCCC3)C(=O)C2(C)C)cc1OCCCCOc1ccc(-c2nn[nH]n2)cc1`, with -0.216 (inactive).
Then `O=C(Nc1ccccc1)c1ccc(-c2cc3ccncc3cc2OC2CCNCC2)s1`, with -0.0844 (inactive); and `CCOc1ccccc1C(=O)Nc1cccc(-c2nc3ncccn3c2C)c1`, with -0.256 (inactive); and `COc1cc(Br)cc2cc(C(=O)Nc3cccc(C(F)(F)F)c3)c(=O)oc12`, with 0.421 (inactive).

The values above are taken from PubChem BioAssay AID1259336 (Sattelle Laboratory, UCL Respiratory, Division of Medicine, …, 2017).
